target: T1, Arginase-2, mitochondrial (Homo sapiens) (UniProt P78540); test: in vitro enzyme assay to detect the production of urea directly proportional to the activity of Arginase II; assay type: functional; parameters: scale not given: in the data most compounds retested in dose-response had high values; details: 33.3 µM
T1 sequence (whole entry): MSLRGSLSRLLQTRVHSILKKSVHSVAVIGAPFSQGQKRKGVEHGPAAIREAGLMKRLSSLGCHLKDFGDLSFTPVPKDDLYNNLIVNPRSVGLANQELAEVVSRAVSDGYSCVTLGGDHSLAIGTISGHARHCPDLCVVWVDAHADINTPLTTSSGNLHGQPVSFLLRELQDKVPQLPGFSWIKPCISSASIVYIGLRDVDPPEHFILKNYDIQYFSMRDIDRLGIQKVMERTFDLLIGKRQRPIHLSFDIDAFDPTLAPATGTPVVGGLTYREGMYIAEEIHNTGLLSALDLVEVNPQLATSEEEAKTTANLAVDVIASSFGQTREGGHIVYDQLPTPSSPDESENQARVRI

| SMILES | Percent Effect |
| --- | --- |
| COc1c(CNC2CCc3cc(F)ccc32)c(C)nn1C (stereo not given) | 5.94% |
| Cc1ccc(NC2CCN(C(=O)c3cc(C(N)=O)cs3)CC2)nn1 | 0.444% |
| COC[C@@H]1CC[C@H]2[C@H](CCN2S(=O)(=O)c2ccc(OC)cc2)O1 | -1.62% |
| NC(=O)CN1CCC(C(=O)N2CCCC(OCc3cccnc3)C2)CC1 (stereo not given) | -0.35% |
| Cc1ccc(F)cc1C(=O)N1C[C@@H](CN2CCOCC2)[C@@H](CO)C1 | 4.54% |
| CC(C)N1CCO[C@H]2CN(C(=O)c3ccc(N(C)C)cc3)C[C@H]21 | 3.64% |
| O=C(c1cc(C2CC2)on1)N1CCCC(n2cncn2)C1 (stereo not given) | -0.82% |
| CC(Cn1cccn1)NC(=O)N1CCN(Cc2cccs2)CC1 (stereo not given) | -3.1% |
| Cc1nc(-c2ccc(C(=O)O)cc2)cc(C2CCN(C(C)C)C2)n1 (stereo not given) | 4.87% |
| O=C(Nc1nnc(C2CC2)s1)NC1CCN(Cc2ccccc2)C1 (stereo not given) | 0.82% |
| Cc1cc(C(=O)NCc2ccnc(N3CCN(C)CC3)c2)c(C)s1 | 3.69% |
| CC(Cn1cccn1)NC(=O)NCc1cccnc1OC1CCCC1 (stereo not given) | 0.887% |
| Cn1ccc(CN2CCC(NC(=O)Cc3ccccc3)CC2)cc1=O | 2.87% |
| CN(C)CC(=O)N1CCC2(CCN(Cc3ccccn3)C2=O)C1 (stereo not given) | -4.45% |
| CC(C)n1ccnc1C1CCN(C(=O)c2ccccc2)CC1 | 11.5% |
| Cc1nccn1-c1cccc(C2CCCN2S(=O)(=O)N(C)C)n1 (stereo not given) | -0.443% |
| O=C(c1ccccn1)N1CCN(c2ccc(-c3cccnc3)nn2)CC1 | 4.11% |
| Cc1ccccc1-c1cc(C(=O)NCCN2CCCS2(=O)=O)[nH]n1 | -2.05% |
| Cc1cc2cc(C(=O)N3CC[C@H](O)[C@]4(CCCO4)C3)ccc2o1 | -3.1% |
| CC(C)n1[nH]c(=O)c2c1NC(=O)CC2c1ccc2ncccc2c1 (stereo not given) | -5.94% |
| O=C(C1CCC1)N1CCn2c(COc3ncccn3)nnc2C1 | -11.7% |

target: T2, Proteasome subunit beta (Trypanosoma cruzi) (UniProt O96673); test: Trypanosoma cruzi proteasome chymotrypsin-like activity (TcProtChymo) assay.; assay type: functional; parameters: scale not given: in the data most compounds retested in dose-response had high values; details: 9.37 µM
T2 sequence (whole entry): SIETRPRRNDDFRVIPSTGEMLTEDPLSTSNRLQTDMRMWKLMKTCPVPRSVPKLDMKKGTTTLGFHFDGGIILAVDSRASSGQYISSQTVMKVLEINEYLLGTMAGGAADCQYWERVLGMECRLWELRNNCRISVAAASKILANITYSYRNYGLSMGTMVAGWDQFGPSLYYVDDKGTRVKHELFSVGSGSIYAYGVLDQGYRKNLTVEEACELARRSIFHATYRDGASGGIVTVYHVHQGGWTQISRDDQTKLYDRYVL

| SMILES | Percent Effect |
| --- | --- |
| Cc1nc[nH]c1CN1CCN(C(=O)c2cccs2)[C@H]2CS(=O)(=O)C[C@H]21 | 4.62% |
| Cc1ccc(CCC(=O)N2CCCC(n3cncn3)C2)c(C)c1 (stereo not given) | 2.63% |
| Cc1cc(-c2nn(C)c(Cl)c2CN2CCOCC2CC(=O)O)no1 (stereo not given) | 12.2% |
| CCc1nc(CN2CCCN(C(=O)c3cn[nH]c3CC)CC2)cs1 | 10.2% |
| CCC(=O)N1CCC(Cc2nccnc2Nc2ccccn2)CC1 | -5.91% |
| Cn1cc(NC(=O)N2CCC(NS(C)(=O)=O)CC2)ccc1=O | 1.11% |
| CC(C)CC(=O)N1C[C@@H]2CCN(c3ncccn3)C[C@@H]2C1 | 14.2% |
| CN(Cc1ccc2c(c1)OCCO2)C(=O)Cn1ccccc1=O | 19.8% |
| Cc1ccc(N2CCC3(CCCN(C(=O)c4cccnc4)C3)C2)nn1 (stereo not given) | 16.1% |
| O=C(c1cc[nH]n1)N1CCCC(c2cccc(-n3ccnc3)n2)C1 (stereo not given) | 8.05% |
| COC(=O)C1CCN(C(=O)c2ccc(N(C)S(C)(=O)=O)c(C)c2)CC1 | 13.7% |
| CC(=O)N(Cc1ncc(C)o1)C1CCN(CCCc2cnn(C)c2)C1 (stereo not given) | 26.2% |
| O=C(c1ccc(F)cc1Cl)N1CCC(Nc2cccnn2)CC1 | 7.37% |
| Cc1cc(CNc2cc(Cl)ccc2OCCS(C)(=O)=O)no1 | -4.01% |
| CN1[C@H](Cn2cccn2)C[C@@H]2CN(C(=O)Cc3cccs3)CC[C@@H]21 | 9.53% |
| Cc1cccc(CN2C[C@@H]3COC[C@]3(CNC(=O)c3ccsc3)C2)n1 | 22.3% |
| COc1ccc(C2CC(=O)Nc3c2nc2n3CCCC2)cc1OC (stereo not given) | 15.9% |
| CN(C)CCN1CCC2(CCN(C(=O)c3ccc(F)cc3)CC2)C1=O | 16.7% |
| COc1c(CNC2CCc3cc(F)ccc32)c(C)nn1C (stereo not given) | -1.23% |
| Cc1ccc(NC2CCN(C(=O)c3cc(C(N)=O)cs3)CC2)nn1 | 7.55% |

| SMILES | Percent Effect |
| --- | --- |
| COC[C@@H]1CC[C@H]2[C@H](CCN2S(=O)(=O)c2ccc(OC)cc2)O1 | 6.09% |
| NC(=O)CN1CCC(C(=O)N2CCCC(OCc3cccnc3)C2)CC1 (stereo not given) | 6.16% |
| Cc1ccc(F)cc1C(=O)N1C[C@@H](CN2CCOCC2)[C@@H](CO)C1 | 9.76% |
| CC(C)N1CCO[C@H]2CN(C(=O)c3ccc(N(C)C)cc3)C[C@H]21 | 15.6% |
| O=C(c1cc(C2CC2)on1)N1CCCC(n2cncn2)C1 (stereo not given) | 20.7% |
| CC(Cn1cccn1)NC(=O)N1CCN(Cc2cccs2)CC1 (stereo not given) | 17.4% |
| Cc1nc(-c2ccc(C(=O)O)cc2)cc(C2CCN(C(C)C)C2)n1 (stereo not given) | 10.7% |
| O=C(Nc1nnc(C2CC2)s1)NC1CCN(Cc2ccccc2)C1 (stereo not given) | 4.01% |
| Cc1cc(C(=O)NCc2ccnc(N3CCN(C)CC3)c2)c(C)s1 | 3.67% |
| CC(Cn1cccn1)NC(=O)NCc1cccnc1OC1CCCC1 (stereo not given) | 8.06% |
| Cn1ccc(CN2CCC(NC(=O)Cc3ccccc3)CC2)cc1=O | 6.74% |
| CN(C)CC(=O)N1CCC2(CCN(Cc3ccccn3)C2=O)C1 (stereo not given) | 12.6% |
| CC(C)n1ccnc1C1CCN(C(=O)c2ccccc2)CC1 | 14% |
| Cc1nccn1-c1cccc(C2CCCN2S(=O)(=O)N(C)C)n1 (stereo not given) | 8.05% |
| O=C(c1ccccn1)N1CCN(c2ccc(-c3cccnc3)nn2)CC1 | 21.7% |
| Cc1ccccc1-c1cc(C(=O)NCCN2CCCS2(=O)=O)[nH]n1 | 5.72% |
| Cc1cc2cc(C(=O)N3CC[C@H](O)[C@]4(CCCO4)C3)ccc2o1 | 8.37% |
| CC(C)n1[nH]c(=O)c2c1NC(=O)CC2c1ccc2ncccc2c1 (stereo not given) | 10.6% |
| O=C(C1CCC1)N1CCn2c(COc3ncccn3)nnc2C1 | 12.8% |

From ChEMBL document CHEMBL3988442, “University of Dundee, Small-Polar-MMV Screening Library” (2021)
